Assay outcomes deposited in PubChem by National Center for Advancing Translational Sciences (NCATS).
This is a sample that favours compounds with a hit; in the whole collection about 11% have one here.
HPGD block: inhibitors of human 15-hydroxyprostaglandin dehydrogenase (HPGD). Potency, µM, hits mostly inhibitors. purified HPGD, NADH fluorescence kinetic, PGE2 substrate. 150,000 tested, 4.3% active. AID 894
Target sequence (P15428 whole entry, looked up): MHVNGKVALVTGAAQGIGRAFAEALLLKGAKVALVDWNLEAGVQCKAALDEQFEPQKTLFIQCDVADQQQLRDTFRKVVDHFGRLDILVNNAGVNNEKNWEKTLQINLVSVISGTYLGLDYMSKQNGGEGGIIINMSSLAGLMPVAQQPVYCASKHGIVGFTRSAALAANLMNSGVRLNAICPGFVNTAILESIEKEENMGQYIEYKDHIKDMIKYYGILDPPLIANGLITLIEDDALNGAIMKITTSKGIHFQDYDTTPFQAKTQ
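NADH formation kinetics: reaction with 30 uM PGE2 and 1 mM NAD+ (final), 20 nM enzyme, Tris-HCl pH 8 with Tween 20, after 15 min compound preincubation at room temperature. Fluorescence change, last versus first of five reads.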
ALDH1A1 block: ALDH1A1 (human) enzyme inhibition. P00352. Purified ALDH1A1, NADH fluorescence, propionaldehyde substrate. Potency, µM (series often up to 75.3 µM), usual class: inhibitors. 220,000 tested, 7.3% active
PNC assembly inh: inhibitors of perinucleolar compartment assembly; PC3M PTB-GFP, PNC prevalence imaging, 16 h; hits give low values; activity change (PNC), negative = inhibition, % at 10 µM; 140,000 tested, 3.1% active;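 active = readout at or below -70, meaning at least 70% loss of cells showing the perinucleolar compartment, a nuclear body marking cancer cells; inconclusive = readout between -30 and a set limit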
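Read-out is percentage of cells bearing a perinucleolar compartment, from automated 20x imaging of fixed, Hoechst-stained PC3M PTB-GFP cells. Cells were seeded 4 h, then exposed 16 h to compound (23 nl of library stock) in duplicate plates.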
A number is an active result; n = inactive; u = inconclusive; x = not tested or not shown; [ ] = dose if it differs, or a comment. Unless noted, calls follow the shape of the dose curve; as a rule, active = well fitted inhibition curve with a large enough effect (not every such curve was filed as active); inconclusive = small, poorly fitted or top-dose-only effect, or another doubt; inactive = no such curve, though single readings can be large or run the other way.

SMILES	HPGD block	ALDH1A1 block	PNC assembly inh
C(=N\N(Cc1ccccc1)c1ccccc1)/c1ccco1	x	14µM	x
O=C(c1cncc(Br)c1)N1CCc2ccccc2C1	10µM	n	u
CCc1ccc(NC(=S)N2CCCCCCC2)cc1	x	n	x
Cn1ncc(N=Cc2c(O)ccc3ccccc23)c1C(=O)Nc1cccc(Cl)c1	x	n	x
CCCn1c(/N=C/c2c[nH]c3ccccc23)nc2ccccc21	n	u	n
Cc1ccc(-n2cc(CNCCc3ncc(C)[nH]3)c(-c3ccc(F)cc3)n2)cc1	x	n	x
COc1ccc(-c2ccc(-c3cc(=O)oc4c(C(C)C)ccc(C)c34)cc2)cc1	n	n	x
CC1CC(=O)C2=C(C1)OC(N)=C(C#N)C2c1coc2ccccc2c1=O (centres undefined)	n	18µM	n
C/C=C/c1ccc(OCCCCn2cncn2)c(OC)c1	n	u	n
NC(=O)CC1C(=O)N(c2ccc(F)cc2)C(=O)N1NC(=O)CCc1ccccc1 (centres undefined)	x	n	x
COCCNC(=O)CSc1nc2cc(OC)c(OC)cc2c(=O)n1CCc1ccc(S(N)(=O)=O)cc1	x	n	x
O=C(CSc1ccsc1[N+](=O)[O-])NCc1ccccc1	x	3.2µM	x
O=C(CCN1CCc2ccccc2CC1)c1ccc2c(c1)OCCO2	n	0.11µM	n
CCOC(=O)Nc1nnc(-c2ccccc2OC)s1	u	n	-118.9
O=C1/C(=C\c2cccnc2)Sc2ccccc21	n	n	n
O=C(N/N=C1/C[C@@H](O)[C@@H](O)[C@@H]2[C@@H]3C(=O)N(Cc4ccccc4)C(=O)[C@H]3CC[C@@H]12)OCc1ccccc1	x	n[13.5 µM]	x
